Where a name gives a salt, the structure may show the parent alone. A number with no mark means an inactive call.

This assay deals with primary human airway basal cells (HBEC, luciferase-transduced). Description: proliferation (luciferase bioluminescence) Z score relative to plate mean; higher = more proliferation / more cells, active = 1.96 or more. The settings on record: donor: 1, library: ENZO Libraries, 4 days. Here is the method: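 Primary human bronchial epithelial (airway basal) cells from two donors, lentivirally transduced with pHIV-Luc-ZsGreen, were seeded at 2000 cells/well in 384-well plates in FAD medium with ENZO or Prestwick library compounds and cultured for 4 days. Luciferin was then added and bioluminescence was read as a measure of cell number. Relative light units were converted to Z scores against the plate, and the mean of triplicate wells is reported.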

Turning to `CC(C)n1cnc2c(NCc3ccccc3)nc(NCCO)nc21` [N9-isopropyl-olomoucine], the proliferation was -0.31 (0.5 µM) and -0.285 (5 µM).
For `O=C(O)CCCc1ccccc1`, in that order: -0.468 and -0.326.
With `O=C1Cc2c([nH]c3ccc(Br)cc23)-c2ccccc2N1` [Kenpaullone], the proliferation is 3.89 (active) (0.5 µM) and -0.683 (5 µM).
The like results for `O=c1cc(-c2ccc(O)cc2)oc2cc(O)cc(O)c12` [Apigenin] were, in that order, 0.308 and 3.23 (active).
The like results for `COc1cc(/C=C(\C#N)C(N)=O)cc(CSc2nc3ccccc3s2)c1O` were, in that order, -0.428 and -0.258.
Turning to `N#CC(=Cc1ccc2[nH]ccc2c1)C(N)=C(C#N)C#N`, the proliferation was 0.0615 (0.5 µM) and -0.386 (5 µM).
For `CC1(C)C[C@@H]1C(=O)N/C(=C\CCCCSC[C@H](N)C(=O)O)C(=O)O` [Cilastatin], the proliferation (0.5 µM) was -0.499 and the proliferation (5 µM) is -0.038.
For `O=C(c1ccc(Cl)cc1Cl)n1nnc2ccccc21`, in that order: -0.0821 and 0.316.
For `O=c1oc(Cl)c(Cl)c2ccccc12` [34-Dichloroisocoumarin], in that order: 0.257 and 0.055.
Consider `CC1CNc2c(cccc2S(=O)(=O)N[C@@H](CCCNC(=N)N)C(=O)N2CC[C@@H](C)C[C@@H]2C(=O)O)C1` (some centres undefined) [Argatroban], for which the proliferation is 0.0616 (0.5 µM) and -0.0211 (5 µM).
For `O=C(O)c1cc(N(Cc2ccccc2O)Cc2cc(O)ccc2O)ccc1O` [Lavendustin A], in that order: -0.351 and -0.457.
On to `CC(NC(=O)C(Cc1ccccc1)NC(=O)OCc1ccccc1)C(=O)CF` (centres undefined), for which the proliferation reads like this: (0.5 µM) -0.176; (5 µM) -0.114.
For `Oc1cc(O)cc(/C=C/c2ccc(O)c(O)c2)c1` [Piceatannol], in that order: -0.115 and 1.52.
The like results for `O=C(O)c1ccnc(C(=O)O)c1` [24-Pyridinedicarboxylic Acid] were, in that order, 0.171 and -0.194.
The like results for `O=C(CCCCCCC(=O)NO)NO` [Suberoyl bis-hydroxamic acid] were, in that order, 0.147 and -0.101.
`O=c1c(-c2ccc(O)cc2)coc2cc(O)cc(O)c12` [Genistein]: the proliferation (0.5 µM) was 0.674 and the proliferation (5 µM) is 2.14 (active).
As for `Nc1c(O)cc(O)cc1C=Cc1ccc(O)cc1` [Aminoresveratrol sulfate], the proliferation was 0.00314 (0.5 µM) and 1.56 (5 µM).
